{
  "source": "PubChem BioAssay AID504408",
  "about": "(Broad Institute, 2011)",
  "note": "About 5,200 (1.7%) of roughly 300,000 compounds were called active. The full list was thinned out, with actives kept by preference. Unmarked numbers belong to inactive results.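 How the source made its calls: active means mean replicate activation of at least 50% with a set share of replicates each reaching 50%; inconclusive means only one of those two conditions met; inactive means mean below 50% and too few replicates reaching it.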",
  "data": [
    {"assay": "HSF-1 activators, primary screen, NIH3T3-HGL cells, MG132 stress, luminescence, single point (AID 504408);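 further: 0% = median of the neutral control wells and 100% = twice that signal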", "conditions": "NIH3T3-HGL HSF-1 luciferase reporter, MG132, 8 h; at 9 µM; active compounds read high; 100% = twice DMSO control signal", "values": [
      {"smiles": "CCOC(=O)C/C(C)=N\\Nc1ccc([N+](=O)[O-])cc1[N+](=O)[O-]", "activation": "1.63%"},
      {"smiles": "N#Cc1ccc(-c2ccc(F)cc2)nc1Sc1ccccc1", "activation": "-14.9%"},
      {"smiles": "COc1ccc(NC(=O)c2cc(-c3ccc(C)cc3)on2)cc1", "activation": "-4.41%"},
      {"smiles": "Cc1cc(=O)[nH]c(SCC(=O)N2c3ccccc3CC2C)n1", "note": "(stereo not given)", "activation": "-7.41%"},
      {"smiles": "COc1ccc(C)cc1NC(=O)CSc1nnc2ccc(-c3ccccn3)nn12", "activation": "-10.8%"},
      {"smiles": "c1cnc(N2CCN(c3ccc4ccccc4n3)CC2)nc1", "activation": "53.3% (active)"},
      {"smiles": "COc1ccccc1OCCCCCCN1CCN(C)CC1", "activation": "-3.8%"},
      {"smiles": "Cc1cc(C)c2c3c(sc2n1)C(c1ccccc1)C(C#N)=C(N)O3", "note": "(stereo not given)", "activation": "-10.5%"},
      {"smiles": "CCC(C)N(C(=O)CSc1ncnc2c1cnn2-c1ccccc1)C1CCS(=O)(=O)C1", "note": "(stereo not given)", "activation": "-5.54%"},
      {"smiles": "CC(=O)c1ccc(NC(=O)c2ccc3c(Cl)c4c(nc3c2)CCCC4)cc1", "activation": "105% (active)"},
      {"smiles": "COc1ccc(Cl)cc1NC(=O)CCN1CCOCC1", "activation": "-5.06%"},
      {"smiles": "COc1ccc(CCNC(=O)C(=O)NCC2CCCN2S(=O)(=O)c2cccs2)cc1OC", "note": "(stereo not given)", "activation": "-2.01%"},
      {"smiles": "COC(=O)c1sccc1NC(=O)COc1ccc(Cl)cc1", "activation": "65.1% (active)"},
      {"smiles": "COc1ccc(OCCCC(=O)OC(C)C(=O)Nc2ccccc2[N+](=O)[O-])cc1", "note": "(stereo not given)", "activation": "10.9%"},
      {"smiles": "O=C(CSc1nc(=O)n2ccccc2n1)Nc1ccc2c(c1)OCCO2", "activation": "-13.2%"},
      {"smiles": "O=C(CSc1ccccn1)N1CCN(S(=O)(=O)c2ccc(Cl)cc2)CC1", "activation": "9.98%"},
      {"smiles": "COc1ccccc1/C=N/Nc1nc(C)c(C(C)=O)s1", "activation": "55.9% (active)"},
      {"smiles": "Cc1ccc(-c2csc(NC3OC(=O)c4ccccc43)n2)cc1", "note": "(stereo not given)", "activation": "81.1% (active)"},
      {"smiles": "CCCCn1c(N)c(N(CCOC)C(=O)CSCC(=O)Nc2cccc(C)c2)c(=O)[nH]c1=O", "activation": "1.06%"},
      {"smiles": "Cc1nn(-c2ccccc2)c2sc(C(=O)N(Cc3ccco3)C(C)C(=O)NC(C)(C)C)cc12", "note": "(stereo not given)", "activation": "91.4% (active)"},
      {"smiles": "CC(Oc1cccc(Cl)c1)C(=O)Nc1ccc(S(=O)(=O)Nc2ncccn2)cc1", "note": "(stereo not given)", "activation": "-4.25%"},
      {"smiles": "CCc1ccc(CN2C(=O)c3ccccc3C2C(=O)NCC2CCCO2)cc1", "note": "(stereo not given)", "activation": "62.2% (active)"},
      {"smiles": "COc1ccc(C(=O)NC(=S)N2CCCCC2c2cccnc2)cc1OC", "note": "(stereo not given)", "activation": "60.1% (active)"},
      {"smiles": "Cc1cc(C)n2nc(C(=O)OC(C)C(=O)c3cc(C)c(C)cc3C)nc2n1", "note": "(stereo not given)", "activation": "4.08%"},
      {"smiles": "Cc1ccc(CSCC(=O)N(C)CC(=O)Nc2cccc(F)c2)cc1", "activation": "4.88%"},
      {"smiles": "CC(=NCc1ccco1)c1c(C(F)(F)F)[nH]n(-c2nc3ccccc3s2)c1=O", "activation": "-45.7%"},
      {"smiles": "Cc1nc(-c2ccc(F)cc2)c(CC(=O)Nc2cccc(S(=O)(=O)N3CCOCC3)c2)s1", "activation": "4.29%"},
      {"smiles": "Cc1ccc(C(=O)CN2C(=O)NC3(CCc4ccccc43)C2=O)c(C)c1", "note": "(stereo not given)", "activation": "0.629%"},
      {"smiles": "O=C(NCCC1CCCCN1S(=O)(=O)c1ccc(Cl)cc1)C(=O)NCc1ccco1", "note": "(stereo not given)", "activation": "22.8%"},
      {"smiles": "CSc1nc2ccc(NC(=O)c3c(F)cccc3F)cc2s1", "activation": "59.4% (active)"},
      {"smiles": "COc1ccc2c(c1)CCc1c(C(=O)N3CCc4ccccc4C3)noc1-2", "activation": "6.07%"},
      {"smiles": "COc1cccc(N2CC(NS(=O)(=O)c3ccc(Cl)cc3)CC2=O)c1", "note": "(stereo not given)", "activation": "11.2%"},
      {"smiles": "CC(=O)Nc1ccc(/C=C/C(=O)c2ccccc2)cc1", "activation": "30.2%"},
      {"smiles": "COc1ccc(C(=O)Nc2ccnn2C2CCN(Cc3ccncc3)CC2)cc1", "activation": "0.31%"},
      {"smiles": "CCCCn1c(N)c(N(CCOC)C(=O)c2sc3ccccc3c2Cl)c(=O)[nH]c1=O", "activation": "1.82%"},
      {"smiles": "COC(=O)CSc1nc(C)c2ccc(OC)cc2n1", "activation": "17.7%"},
      {"smiles": "Cc1ccc(NC(=O)C(C)OC(=O)Cc2c[nH]c3ccccc23)cc1S(=O)(=O)N1CCOCC1", "note": "(stereo not given)", "activation": "13%"},
      {"smiles": "CCCCCCCNC(=O)C1(CC2CC(c3cccc(Br)c3)=NO2)CCN(C(=O)c2cc(OCC)c(OCC)c(OCC)c2)CC1", "note": "(stereo not given)", "activation": "4.29%"},
      {"smiles": "Cc1cc(C)c(C)c(S(=O)(=O)Nc2cccnc2)c1C", "activation": "-8.55%"},
      {"smiles": "Oc1ccccc1CNc1ncc(Br)cc1Br", "activation": "114% (active)"},
      {"smiles": "COc1ccc(C(=O)Nc2cccc(NC(=O)c3ccc(OC)cc3OC)n2)c(OC)c1", "activation": "-34.1%"},
      {"smiles": "COc1ccc2sc(N(CCCN(C)C)C(=O)c3ccc(S(=O)(=O)N(C)C4CCCCC4)cc3)nc2c1", "activation": "-14.5%"},
      {"smiles": "O=S(=O)(O)Oc1c[nH]c2ccccc12", "activation": "-0.476%"},
      {"smiles": "C=CCNC(=O)C1CC2c3ccccc3C1c1ccccc12", "note": "(stereo not given)", "activation": "0.377%"},
      {"smiles": "CCC(=O)c1ccc(OCC(=O)OCC(=O)NC2CCCCCC2)cc1", "activation": "-11.2%"},
      {"smiles": "Cc1ccc2nc(SCC(=O)N3CCN(c4ccccc4)CC3)nc(=O)n2c1", "activation": "-13.7%"},
      {"smiles": "COc1ccc(-c2cc(C(=O)NCCCn3ccnc3)no2)cc1", "activation": "-2.3%"},
      {"smiles": "CSc1ccc(/C=N\\NC(=O)COc2ccc(Cl)cc2Br)cc1", "activation": "0.476%"},
      {"smiles": "COc1ccc(-c2csc(-c3cccs3)n2)cc1OC", "activation": "19.1%"},
      {"smiles": "COc1ccc(O[C@H]2C=C[C@@H](c3ccccc3)O[C@@H]2CO/N=C/C[C@@H]2C=C[C@H](OC(C)=O)[C@@H](COC(C)=O)O2)cc1", "activation": "-4.12%"},
      {"smiles": "COc1ccc(C(=O)OCC(=O)Nc2ccc3[nH]c(=O)[nH]c3c2)c(OC)c1OC", "activation": "29.4%"},
      {"smiles": "COc1ccc(C(=NN)c2ccc(OC)cc2)cc1", "activation": "29.3%"},
      {"smiles": "COc1ccccc1CNS(=O)(=O)c1cc2c3c(c1)CCC(=O)N3CCC2", "activation": "14.6%"},
      {"smiles": "CCOC(=O)C1=C(CSc2nccn2C)NC(=O)NC1c1ccc(OC)cc1", "note": "(stereo not given)", "activation": "30.7%"},
      {"smiles": "Cc1cc(NC(=O)CSc2nc3cc(Cl)ccc3c(=O)n2Cc2ccco2)no1", "activation": "1.94%"},
      {"smiles": "CC(NC(=O)c1ccccc1F)c1cccc2ccccc12", "note": "(stereo not given)", "activation": "-4.26%"},
      {"smiles": "O=C(Nc1c(Br)cc2c(c1Br)Cc1ccccc1-2)C(F)(F)F", "activation": "-5.38%"},
      {"smiles": "Cc1ccc(O)c(NC(=O)COc2cc(C)ccc2C)c1", "activation": "76.7% (active)"},
      {"smiles": "CC(OC(=O)CCCc1c[nH]c2ccccc12)C(=O)Nc1ccc(S(N)(=O)=O)cc1", "note": "(stereo not given)", "activation": "8.99%"},
      {"smiles": "CN(CC(=O)Nc1ccccc1Cl)C(=O)c1ccccc1SCC(=O)N1CCCC1", "activation": "15.5%"},
      {"smiles": "Cc1noc(C)c1/C=N/Nc1ccc2ccccc2n1", "activation": "59.1% (active)"},
      {"smiles": "CC1CN(C(=O)c2cc(COc3c(F)cccc3F)on2)CCN1C", "note": "(stereo not given)", "activation": "52.1% (active)"},
      {"smiles": "CC(Sc1nn(-c2ccc(Cl)cc2)c(=S)s1)C(=O)NCC1CCCO1", "note": "(stereo not given)", "activation": "3.22%"},
      {"smiles": "CN(c1cccc(NC(=O)Nc2ccc(Cl)cc2)c1)S(C)(=O)=O", "activation": "115% (active)"},
      {"smiles": "CCOC(=O)N1CCN(C(=O)CNC(=O)Cc2ccc(Cl)cc2)CC1", "activation": "9.04%"},
      {"smiles": "CCc1cc(C(c2ccccc2OC)N2CCOCC2)c(NC(=O)c2ccccc2)s1", "note": "(stereo not given)", "activation": "68.8% (active)"},
      {"smiles": "CN(C(=O)CSc1nnc(-c2c[nH]c3ccccc23)o1)C1CCS(=O)(=O)C1", "note": "(stereo not given)", "activation": "20.1%"},
      {"smiles": "O=C(COc1ccccc1Cl)Nc1ccccc1C(=O)NC1CC1", "activation": "-14.4%"},
      {"smiles": "CCOc1ccc(NC(=O)CSc2nc3ccccc3c(=O)n2Cc2cccs2)cc1", "activation": "-10.7%"},
      {"smiles": "CCOc1ccc(N/C=C/C(=O)c2ccccc2)cc1", "activation": "23.5%"},
      {"smiles": "CC(=O)c1ccc(S(=O)(=O)NC2CC(=O)N(c3ccc4c(c3)OCCO4)C2)cc1", "note": "(stereo not given)", "activation": "8.08%"},
      {"smiles": "Cc1nc(C)c(C(=O)N(c2ccc(C)c(C)c2)C(C(=O)NCc2ccco2)c2ccccc2)s1", "note": "(stereo not given)", "activation": "-5.39%"},
      {"smiles": "CN(c1ccc(C(=O)N2CCc3ccccc3C2)cc1)S(C)(=O)=O", "activation": "57.9% (active)"},
      {"smiles": "COc1ccc(C(=O)Nc2sc(C)c(C)c2CN2CCOCC2)cc1", "activation": "399% (active)"},
      {"smiles": "Cc1ccc(-c2cc(C(=O)NC3CCN(Cc4ccccc4)CC3)c3ccccc3n2)cc1", "activation": "11.6%"},
      {"smiles": "Cc1ccc(CC2S/C(=C(/C#N)C(=O)N3CCOCC3)N(c3ccccc3)C2=O)cc1", "note": "(stereo not given)", "activation": "19.9%"},
      {"smiles": "CC(C)(C)N1C(=O)[C@H]2[C@@H](c3ccc(Br)cc3)N3C(=O)N(c4cccc(Cl)c4)C(=O)[C@@]3(C)[C@H]2C1=O", "activation": "-6%"},
      {"smiles": "Cc1cccc(NC(=O)c2cc([N+](=O)[O-])ccc2N2CCN(C)CC2)c1", "activation": "13.9%"},
      {"smiles": "O=C(CNC(=O)c1cc2c(s1)CCC2)Nc1ccccc1Br", "activation": "14.7%"},
      {"smiles": "CCCC(=O)N(CCN1CCOCC1)c1nc2ccc(OCC)cc2s1", "activation": "5.04%"},
      {"smiles": "O=C(NC(=S)N1CCCCC1c1cccnc1)c1ccccc1", "note": "(stereo not given)", "activation": "4.49%"},
      {"smiles": "Cc1cc(C)cc(NC(=O)C2CCN(c3nc(C)cc(C)n3)CC2)c1", "activation": "11%"},
      {"smiles": "COc1ccc(S(=O)(=O)NCCCc2ccccc2)cc1", "activation": "-30.2%"},
      {"smiles": "COc1ccc(-n2c(SCC(=O)NCc3ccco3)nnc2-c2c[nH]c3ccccc23)cc1", "activation": "7.75%"},
      {"smiles": "Cc1cccc(NC(=O)c2sc(-c3ccccc3)nc2-c2ccc([N+](=O)[O-])cc2)c1", "activation": "-61.8%"},
      {"smiles": "Cc1ccc(-c2nnn(CC(=O)N(Cc3ccco3)C(C(=O)NC(C)(C)C)c3ccncc3)n2)o1", "note": "(stereo not given)", "activation": "10.4%"},
      {"smiles": "COc1ccc(C(=O)CN2C(=O)NC3(CCc4ccccc43)C2=O)c(OC)c1", "note": "(stereo not given)", "activation": "-14%"},
      {"smiles": "CNC(=O)COC(=O)c1cc(-c2ccc(OC)cc2)nc2ccccc12", "activation": "31.1%"},
      {"smiles": "COC(=O)c1c(NC(=O)CN(c2ccc(C)c(C)c2)S(C)(=O)=O)sc2c1CCCC2", "activation": "31.3%"},
      {"smiles": "COc1ccc(C(C(=O)NC(C)(C)C)N(C(=O)Cn2nnc3ccccc32)c2ccc(C(C)=O)cc2)cc1O", "note": "(stereo not given)", "activation": "1.15%"},
      {"smiles": "Cc1cccc(NC(=S)NC(=O)c2ccc(Br)o2)c1", "activation": "78.6% (active)"},
      {"smiles": "O=c1oc(/C=C/c2ccccc2)nc2ccccc12", "activation": "-13.5%"},
      {"smiles": "CC(=O)c1c(C)[nH]c(C(=O)CN2C(=O)NC(C)(C)C2=O)c1C", "activation": "-22.1%"},
      {"smiles": "O=C(c1ccncc1)N1CCN(S(=O)(=O)c2cccc([N+](=O)[O-])c2)CC1", "activation": "4.99%"},
      {"smiles": "S=C(NCc1ccc(Cl)cc1)NC1CCCCC1", "activation": "18.1%"},
      {"smiles": "O=C(Cn1nc(CNc2ccc(Cl)cc2)[n+]2c1CCCCC2)c1ccc(Cl)cc1", "activation": "19.7%"},
      {"smiles": "COc1ccc(-c2csc3ncnc(N4CCN(S(=O)(=O)c5cccc(F)c5)CC4)c23)cc1", "activation": "2.84%"},
      {"smiles": "O=C(NCCc1c[nH]c2ccccc12)c1cc2ccccc2oc1=O", "activation": "62.1% (active)"},
      {"smiles": "COc1ccc(S(=O)(=O)N2CCOC23CCN(S(=O)(=O)c2ccc([N+](=O)[O-])cc2)CC3)cc1", "activation": "0.627%"},
      {"smiles": "O=C(O)CN1CCN(C(c2ccccc2)c2ccccc2)CC1", "activation": "-26.6%"}
    ]}
  ]
}
